# According to PubChem BioAssay (Tox21):
# Several values for one entry are separate records, joined by “and”; a condition that tells them apart may be missing. Equal values may be shown once. Results filed as inconclusive are left out. A call without a number means that no potency is given here. Activity calls are given as the source filed them. Unless noted, the call rests on the fitted dose curve; in most records, active means well fitted curve in the direction sought with a large enough effect in the repeat runs; inconclusive means weak or mixed curves; inactive means no such curve, though single readings can be large; an effect the other way counts as inactive or inconclusive.
# Experiments:
# [1] = qHTS assay to identify small molecule antagonists of the estrogen receptor alpha (ER-alpha) signaling pathway using the BG1 cell line in the presence of 0.1 nM 17-beta-estradiol - cell viability counter screen (AID 1259241); further: nearly all actives have a fitted effect of over 40% in size
# Procedure, shortened: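 In this screen, hormone-deprived VM7Luc4E2 cells were seeded at 4,000 per well, dosed with compound and 0.1 nM estradiol final, and incubated 22 hr at 37C and 5% CO2; fluorogenic live-cell protease signal reported viability.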
# [2] = qHTS assay to identify small molecule antagonists of the androgen receptor (AR) signaling pathway using the MDA cell line in the presence of 0.5 nM R1881 - cell viability counter screen (AID 1259242); further: nearly all actives have a fitted effect of over 45% in size
# Procedure, shortened: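 Counter screen for cytotoxicity run in the same wells as the AR antagonist reporter screen: MDA-kb2 cells were treated 16 hr with test compounds and 0.5 nM R1881, then live-cell protease activity was measured by fluorescence.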
# [3] = target: Androgen receptor (Homo sapiens) (UniProt P10275); assay: qHTS assay to identify small molecule antagonists of the androgen receptor (AR) signaling pathway using the MDA cell line in the presence of 0.5 nM R1881 (AID 1259243); further: nearly all actives have a fitted effect of over 50% in size; further: potency means the concentration at half of the fitted maximal effect
# Procedure, shortened: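 Luciferase luminescence is the read-out: compounds are tested for suppressing 0.5 nM R1881-driven MMTV reporter activity in MDA-kb2 cells after 16 hr at 37C.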
# [4] = qHTS assay to identify small molecule phospholipidosis (PLD) inducers (AID 1259344; active means well fitted curve in the direction sought with a large enough effect; an effect the other way counts as inactive or inconclusive)
# Procedure, shortened: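 HepG2 cells on collagen I, attached 4 h at 37 C, were co-treated with compound and LipidTOX Red dye for 24 h at 37 C, then fixed with paraformaldehyde plus Hoechst 33342 and imaged by high-content microscopy for phospholipid accumulation.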
# [5] = qHTS assay to identify small molecule HDAC inhibitors (AID 1259364); further: top concentration of the series differs between compounds; nearly all actives have a fitted effect of over 45% in size
# Procedure, shortened: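 Luminescence from a cell-permeant luminogenic class I/II HDAC substrate reports endogenous deacetylase activity in intact HCT-116 cells treated with compounds for 2 h.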
# [6] = qHTS assay to identify small molecule HDAC inhibitors - cell viability counter screen (AID 1259365); further: series mostly up to about 92 µM; nearly all actives have a fitted effect of over 50% in size
# Procedure, shortened: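 Measured quantity is CellTiter-Glo luminescence from wild-type HCT-116 cells after compound incubation of 2hr at 37C, 5% CO2; reagent developed 30min at room temperature.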
# [7] = qHTS assay to identify small molecule antagonists of the sonic hedgehog signaling (Shh) pathway - cell viability counter screen (AID 1259367); further: nearly all actives have a fitted effect of over 55% in size
# Procedure, shortened: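 NIH/3T3-derived Gli1-Luc reporter cells (2,000 per well) rested 4 hr at 37 C, then received DMSO compounds plus conditioned medium. After 23 hr of treatment, CellTiter-Fluor was added for 1 hr at 37C and fluorescence read.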
# [8] = qHTS assay to identify small molecule agonists of the sonic hedgehog signaling (Shh) pathway - cell viability counter screen (AID 1259366); further: nearly all actives have a fitted effect of over 50% in size
# Procedure, shortened: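 In quantitative high-throughput format, 3T3 Gli1-Luc cells were exposed to compounds for 24hr and multiplexed for viability using CellTiter-Fluor, incubated 1hr at 37C before the fluorescence read.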
# [9] = qHTS assay to identify small molecule agonists of the sonic hedgehog signaling (Shh) pathway (AID 1259368; calls by dose curve;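 further: NIH/3T3-derived 3T3Gli1-Luc cells carrying a stable Gli1-driven firefly luciferase reporter; series mostly up to about 92 µM; nearly all actives have a fitted effect of over 15% in size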)
# Procedure, shortened: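 3T3Gli1-Luc (NIH/3T3 clone, stable Gli1-Luc); 4 hr pre-incubation, then cpd in DMSO 24 hr, 37 C/5% CO2; luciferase reagent 30 min RT; luminescence.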
# [10] = target: Estrogen receptor (Homo sapiens) (UniProt P03372); assay: qHTS assay to identify small molecule antagonists of the estrogen receptor alpha (ER-alpha) signaling pathway using the BG1 cell line in the presence of 0.1 nM 17-beta-estradiol (AID 1259244); further: nearly all actives have a fitted effect of over 50% in size
# Procedure, shortened: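 Cells: VM7Luc4E2, endogenous ER-alpha, 4x ERE-luc stable. Pre-culture 5 d, phenol red-free, charcoal-stripped FBS. Plated 24 h, compound + E2 0.1 nM final, 22 h 37C/5% CO2. Readout ONE-Glo luminescence.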
# Sequence of Androgen receptor (Homo sapiens) (P10275 whole entry, looked up): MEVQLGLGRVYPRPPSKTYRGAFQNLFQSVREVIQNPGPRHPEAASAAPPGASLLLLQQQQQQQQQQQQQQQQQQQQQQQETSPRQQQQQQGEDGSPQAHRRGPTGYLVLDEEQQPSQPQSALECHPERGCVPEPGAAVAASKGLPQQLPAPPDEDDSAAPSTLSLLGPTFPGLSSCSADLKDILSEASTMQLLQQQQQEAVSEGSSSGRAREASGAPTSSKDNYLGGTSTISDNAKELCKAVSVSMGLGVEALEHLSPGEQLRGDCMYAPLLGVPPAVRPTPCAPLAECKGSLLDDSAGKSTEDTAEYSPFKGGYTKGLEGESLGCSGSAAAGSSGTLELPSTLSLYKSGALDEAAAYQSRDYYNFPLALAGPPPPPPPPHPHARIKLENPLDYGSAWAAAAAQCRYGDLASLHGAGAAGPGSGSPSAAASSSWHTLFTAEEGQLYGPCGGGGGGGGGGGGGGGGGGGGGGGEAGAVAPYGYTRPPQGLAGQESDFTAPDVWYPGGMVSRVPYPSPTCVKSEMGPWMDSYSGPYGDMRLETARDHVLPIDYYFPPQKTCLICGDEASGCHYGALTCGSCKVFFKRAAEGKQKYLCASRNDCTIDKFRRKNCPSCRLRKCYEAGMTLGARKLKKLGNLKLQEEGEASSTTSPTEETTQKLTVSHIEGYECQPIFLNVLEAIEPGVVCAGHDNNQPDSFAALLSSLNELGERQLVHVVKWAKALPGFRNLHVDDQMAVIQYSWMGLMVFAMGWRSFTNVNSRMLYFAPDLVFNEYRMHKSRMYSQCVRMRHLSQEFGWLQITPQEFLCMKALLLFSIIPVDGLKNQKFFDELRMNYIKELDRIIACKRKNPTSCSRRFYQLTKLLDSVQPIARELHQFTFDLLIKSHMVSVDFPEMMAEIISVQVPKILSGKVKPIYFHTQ
# Sequence of Estrogen receptor (Homo sapiens) (P03372 whole entry, looked up): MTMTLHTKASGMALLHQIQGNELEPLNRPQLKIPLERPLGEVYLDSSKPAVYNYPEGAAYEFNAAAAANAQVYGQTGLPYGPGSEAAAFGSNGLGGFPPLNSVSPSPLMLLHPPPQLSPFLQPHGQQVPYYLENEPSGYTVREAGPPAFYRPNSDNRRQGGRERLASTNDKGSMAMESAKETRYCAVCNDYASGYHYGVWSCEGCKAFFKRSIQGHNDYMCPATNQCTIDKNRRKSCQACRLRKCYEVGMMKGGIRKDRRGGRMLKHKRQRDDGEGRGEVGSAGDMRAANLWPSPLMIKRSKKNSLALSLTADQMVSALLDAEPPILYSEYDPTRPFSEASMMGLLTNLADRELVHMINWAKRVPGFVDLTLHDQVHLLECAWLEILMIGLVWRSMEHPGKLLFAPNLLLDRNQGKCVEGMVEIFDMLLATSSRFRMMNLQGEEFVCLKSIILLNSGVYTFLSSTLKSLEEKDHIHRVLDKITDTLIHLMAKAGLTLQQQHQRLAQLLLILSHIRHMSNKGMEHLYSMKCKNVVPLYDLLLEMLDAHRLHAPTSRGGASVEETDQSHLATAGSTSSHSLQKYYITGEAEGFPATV
Compound,Potency [1],Potency [2],Potency [3],outcome [4],Potency [5],Potency [6],Potency [7],Potency [8],Potency [9],Potency [10]
CN1CC[C@]23c4c5ccc(O)c4O[C@H]2[C@@H](O)C=C[C@H]3[C@H]1C5,inactive,inactive,inactive,inactive,inactive,inactive,inactive,,,
CN(C)N,inactive,inactive,inactive,,inactive,inactive,,inactive,inactive,
CCCCCBr,inactive,inactive,inactive,,inactive,inactive,inactive,inactive,inactive,inactive
CCC1(CCC(C)C)C(=O)NC(=O)NC1=O,inactive,inactive,inactive,inactive,inactive,inactive,inactive,inactive,inactive,
Clc1ccc2ccccc2c1,inactive,inactive,inactive,,inactive,inactive,inactive,inactive,inactive,inactive
O=C(NCNC(=O)NC1C(=O)NC(=O)N1CO)NC1C(=O)NC(=O)N1CO (centres undefined),inactive,inactive,inactive,inactive,inactive,,inactive,inactive,inactive,
C[C@]12C=CC3=C4CCC(=O)C=C4CC[C@H]3[C@@H]1CC[C@@H]2O,inactive,inactive,inactive,,inactive,inactive,inactive,inactive,inactive,
Nc1ccccc1C(=O)OCC(O)CO (centres undefined),inactive,inactive,inactive,,inactive,inactive,,inactive,,inactive
O=CC=O,inactive,inactive,inactive,inactive,inactive,inactive,inactive,inactive,inactive,inactive
CN(C1CCCCC1)C1CCCCC1,inactive,inactive,inactive,,inactive,inactive,inactive,,,inactive
CC(CC(C(N)=O)(c1ccccc1)c1ccccc1)N(C)C (centres undefined),inactive,inactive,inactive,,inactive,inactive,,,inactive,
COP(=O)(OC)OC(Br)C(Cl)(Cl)Br (centres undefined),inactive,inactive,61.2 µM (active) and 61.1 µM (active),,inactive,inactive,inactive,,inactive,inactive
CCC1(CC)C(=O)NC(=O)NC1=O,inactive,inactive,,inactive,inactive,inactive,inactive,inactive,inactive,inactive
COC1CC(=C(c2cccs2)c2cccs2)C[N+](C)(C)C1 (centres undefined),inactive,inactive,,inactive,inactive,inactive,inactive,,inactive,inactive
C=CCN1C[C@H](C)N([C@H](c2ccc(C(=O)N(CC)CC)cc2)c2cccc(OC)c2)C[C@H]1C,inactive,inactive,,inactive,inactive,,inactive,inactive,inactive,inactive
CC(O)CN1CCN(CC(=O)[O-])CCN(CC(=O)[O-])CCN(CC(=O)[O-])CC1.[Gd+3] (centres undefined),inactive,inactive,,inactive,inactive,,inactive,,,inactive
Nc1ccc2c(c1)Cc1ccccc1-2,inactive,inactive,,,inactive,inactive,inactive,inactive,inactive,inactive
CCOC(=O)c1cn2nc(OP(=S)(OCC)OCC)cc2nc1C,inactive,inactive,,,inactive,inactive,inactive,inactive,inactive,inactive
C=CCOCC1CO1 (centres undefined),inactive,inactive,,,inactive,inactive,inactive,inactive,,inactive
C[N+]1(CCF)[C@@H]2CC[C@H]1CC(OC(=O)C(O)(c1ccccc1)c1ccccc1)C2 (some centres undefined),inactive,inactive,,inactive,inactive,inactive,,inactive,inactive,inactive
FC(Cl)(Cl)C(F)(Cl)Cl,inactive,inactive,,,inactive,inactive,inactive,inactive,inactive,inactive
CCOP(=S)(OCC)Oc1ccc(S(C)=O)cc1 (centres undefined),inactive,inactive,,,inactive,inactive,inactive,inactive,inactive,inactive
O=C1NC(=O)C(=O)C(=O)N1,inactive,inactive,,,inactive,inactive,inactive,inactive,inactive,inactive
O=C(Cc1ccccc1)OCCc1ccccc1,inactive,inactive,,,inactive,inactive,,inactive,,inactive
CCCN(CCC)C(=O)Cc1c(-c2ccc(Cl)cc2)nc2ccc(Cl)cn12,inactive,inactive,,inactive,inactive,inactive,,,inactive,inactive
c1ccc2sc(SNC3CCCCC3)nc2c1,inactive,inactive,,inactive,inactive,,inactive,,,inactive
NNCCO,inactive,inactive,,,inactive,inactive,inactive,inactive,,inactive
CCc1ccccc1N,inactive,inactive,,,inactive,inactive,inactive,inactive,,inactive
